Reference: PubChem BioAssay AID1159580 (chemical genetic matrix, 2015)
Screen size: about 5,500 compounds; about 2,000 (36%) were called active. Roughly 18% stayed inconclusive and do not appear here. Cut-off read from the data, not from the text of the source: active = normalized growth mostly below about 0.91 (no sharp cut-off); inconclusive = no clear call, values can overlap the other calls; inactive = mostly above about 0.92. This is one part of the list.

Assay: chemical genetic growth profiling, strain panel (AID 1159580);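 note: tested at 20 µM; growth read once vehicle control cultures reached saturation at 30 °C; 1 = growth at the plate median or of vehicle wells; lower values mean less growth of the strain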
Details: S. cerevisiae deletion strains, growth OD

Measured: normalized growth

CCCCN1CCC(n2c(=O)[nH]c3ccccc32)CC1
inactive: locus YAL040C, strain CLN3, hits give low values 1.01 | locus YCL061C, strain MRC1 (second series), hits give low values 1.01 | locus YDR363W, strain ESC2, hits give low values 1.02 | locus YER002W, strain NOP16, hits give low values 0.994 | locus YGR229C, strain SMI1, hits give low values 1.01 | locus YJR075W, strain HOC1, hits give low values 1.02 | locus YMR263W, strain SAP30, hits give low values 1 | locus YNL153C, strain GIM3, hits give low values 0.952 | locus YNL175C, strain NOP13, hits give low values 1.01 | locus YNL197C, strain WHI3, hits give low values 1.03 | locus YNL224C, strain SQS1, hits give low values 0.988 | locus YOR083W, strain WHI5 (second series), hits give low values 1.01
